Source: PubChem BioAssay
The full list was thinned out, with hits kept by preference.
ROC1-CUL1 inh: inhibitors of human ROC1-CUL1 ubiquitin ligase activity | inhibition, % at 10 µM | P62877+Q13616 | 140,000 tested, 0.6% active | AID 1347404 | in vitro K48 di-Ub FRET, acceptor:donor ratio, 45 min; in the data active = inhibition above about 25%
Target sequence (P62877 whole entry, looked up): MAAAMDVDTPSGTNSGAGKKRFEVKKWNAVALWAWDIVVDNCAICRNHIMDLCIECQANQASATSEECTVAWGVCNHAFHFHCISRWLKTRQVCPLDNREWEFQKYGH
Target sequence (Q13616 whole entry, looked up): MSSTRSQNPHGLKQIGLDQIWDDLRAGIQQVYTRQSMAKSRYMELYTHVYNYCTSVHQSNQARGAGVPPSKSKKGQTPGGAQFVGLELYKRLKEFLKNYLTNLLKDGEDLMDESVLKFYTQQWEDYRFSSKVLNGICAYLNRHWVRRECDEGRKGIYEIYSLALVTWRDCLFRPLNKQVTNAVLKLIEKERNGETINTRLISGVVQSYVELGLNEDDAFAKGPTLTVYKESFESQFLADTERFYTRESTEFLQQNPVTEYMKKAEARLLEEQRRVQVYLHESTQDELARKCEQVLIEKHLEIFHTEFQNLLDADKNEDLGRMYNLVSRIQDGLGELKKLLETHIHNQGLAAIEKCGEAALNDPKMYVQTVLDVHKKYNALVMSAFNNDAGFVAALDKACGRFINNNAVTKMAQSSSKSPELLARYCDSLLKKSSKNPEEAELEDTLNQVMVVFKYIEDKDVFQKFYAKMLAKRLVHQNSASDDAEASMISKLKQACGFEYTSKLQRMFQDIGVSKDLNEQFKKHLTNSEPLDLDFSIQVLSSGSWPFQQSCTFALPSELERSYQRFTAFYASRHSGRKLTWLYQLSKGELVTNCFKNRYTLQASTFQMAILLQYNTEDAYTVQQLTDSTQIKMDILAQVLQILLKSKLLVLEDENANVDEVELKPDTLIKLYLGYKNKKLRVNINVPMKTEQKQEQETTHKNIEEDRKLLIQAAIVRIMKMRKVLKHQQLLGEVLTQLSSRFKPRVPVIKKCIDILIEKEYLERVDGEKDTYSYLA
* marks the source's active call; other numbers are inactive results.

SMILES | ROC1-CUL1 inh
CCOC(=O)N1CCN(Cc2ccc3c(c2)CN(C(=O)c2ccoc2)CCO3)CC1 | -2
CC(C)CC(C)NC(=O)c1ccc(Cl)cc1Cl (stereo not given) | 0
CCOC(=O)c1c2c(n(C)c1CNC(C)C)C(=O)C(=O)c1ccc(Br)cc1-2 | 98*
COc1cc2c(c(O)c1OC)C(=O)C(=O)CC=C2 | 33*
Oc1ccc(NCc2ccccc2OCc2ccccc2)cc1 | 6
O=C(O)c1ccc(C2Nc3cccc4cccc(c34)N2)cc1 | 93*
O=C(CCC1CCCN(CC2CCCCC2)C1)NC1CC1 (stereo not given) | 4
CCOC(=O)C1=C(C)N=c2s/c(=C\c3cc(Br)c(O)c(OC)c3)c(=O)n2C1c1ccc(OC)cc1 (stereo not given) | 53*
CC(C)c1ccc2c(c1)[C@@H]1C=CC[C@@H]1[C@H](c1ccc(S(=O)(=O)N3CCOCC3)cc1)N2 | 31*
O=C1NN(c2ccc(Br)cc2)C(=O)/C1=C\c1ccc(-c2ccccc2)o1 | -1
COc1cccc(CCNC(=O)C2C(=O)N=C3C(C)=CC=CN3C2=O)c1 (stereo not given) | 5
O=C1NC(=Nc2ccc(F)cc2)S/C1=C\c1ccc(O)c(Br)c1 | 2
COc1ccc(-n2c(C)cc(C(=O)CSc3nnc4sc5ccccc5n34)c2C)cc1 | 3
CCN=C1CC=C(Br)C=C(C(=O)/C=C/c2cc(OC)ccc2OC)C1=O | 55*
CCC(=O)Nc1cc(Cl)ccc1OC | -8
CC1(N2CCCCC2)C(=O)c2ccccc2C1=O | 1
CCCC1=NN(c2ccccc2)C(=O)C1C1c2ccccc2Oc2c1c(CCC)nn2-c1ccccc1 (stereo not given) | -9
CNCc1cc(Br)ccc1OC | 3
CCOc1cc(/C=C2\SC(=S)N(c3cccc(Cl)c3)C2=O)ccc1OCC(=O)O | 33*
N=c1c(C(N)=O)cc(C(=O)c2ccccc2)nn1-c1ccccc1 | 9
COc1cc(CC2=NC(=S)N(C)C2=O)c(Br)cc1OCc1ccc(Cl)cc1 | 18
C=CCc1cc(/C=c2/sc3n(c2=O)C(c2ccc(OC)cc2OC)C(C(=O)OCC)=C(C)N=3)cc(OC)c1O (stereo not given) | -6
O=C(c1cn(C2CCCCC2)nn1)N1CCCC1 | -2
O=[N+]([O-])c1cc(C=Nc2c(Cl)cc(Cl)c(N=Cc3cc([N+](=O)[O-])c(O)cc3O)c2Cl)c(O)cc1O | 108*
N#Cc1c(Nc2ccccc2)ccnc1Sc1ccccc1 | -4
SMILES | ROC1-CUL1 inh
CCOC(=O)C1=C(C)N=c2s/c(=C\c3cc(OC)ccc3OC)c(=O)n2C1c1ccc(OC)cc1 (stereo not given) | 3
CCOC(=O)C1=C(C)N=c2s/c(=C/c3ccc(I)cc3)c(=O)n2C1c1ccc2c(c1)OCO2 (stereo not given) | -8
CCC1CN(Cc2sccc2C)Cc2cc(OC)ccc2O1 (stereo not given) | 0
CN=C1CC=C(Br)C=C(C(=O)/C=C/c2ccc(C#N)cc2)C1=O | 4
O=C1C=CC([N+](=O)[O-])=CC(C(=O)/C=C/c2ccccc2)C1=O (stereo not given) | 83*
O=C1NN(c2ccc(I)cc2)C(=O)/C1=C\c1cc(Br)ccc1O | 29*
CCN=C1CC=CC=C(C(=O)/C=C/c2ccccc2OCC)C1=O | 8
Clc1ccc2c(NCCN3CCN(CCCN4CCN(CCNc5ccnc6cc(Cl)ccc56)CC4)CC3)ccnc2c1 | 0
CC(C)(C)c1ccccc1OCC(=O)NC1CCCC1 | 1
CCOC(=O)c1c(NC(=O)CCCC(=O)O)sc(C)c1-c1ccc(F)cc1 | 3
CCOc1cccc(CNC(C)(C)CO)c1OCc1ccc(Cl)cc1Cl | 0
Cc1nc2nc(NC(=O)C(C)C)[nH]n2c(=O)c1C | 6
COc1ccc(S(=O)(=O)N2CCN(C(=O)C(C)C)CC2)cc1OC | -5
Cc1cc(N2C(=O)C(=O)C(C(=O)c3ccc(F)cc3)C2c2ccc(C(C)(C)C)cc2)no1 (stereo not given) | 5
CC1=C(C#N)C(=O)N(CCc2ccccc2)C(=O)C1C=Nc1ccc(C)cc1C (stereo not given) | -11
CN1C(=S)N(c2ccc(Cl)cc2)C(=O)/C1=C/c1cn(CC(=O)NCc2ccco2)c2ccccc12 | 7
CN(Cc1cnn(C)c1)CC1CCCN(CCc2ccccc2F)C1 (stereo not given) | 6
O=C1C=C(N2CCCCC2)c2ccccc2C1=O | 80*
CCOC(=O)C1=C(C)N=c2s/c(=C/c3ccccc3O)c(=O)n2C1c1ccc2c(c1)OCO2 (stereo not given) | -6
CCOC(=O)c1c(NC(=O)COc2ccccc2C(C)(C)C)sc(C(C)=O)c1C | 12
COc1cc(/C=C2\C(=O)NC(=O)N(c3cc(C)cc(C)c3)C2=O)cc(Br)c1O | 7
COc1ccc(Br)cc1CNc1ccc(O)cc1 | 41*
CCOC(=O)c1ccc(N=C2NC(=O)/C(=C\c3cc(Br)ccc3OCC(=O)Nc3ccccc3OC)S2)cc1 | 1
CC(=O)NS(=O)(=O)c1ccc(Br)cc1 | -3
Cc1ccc(N2C(=O)/C(=C/c3cc(C)n(C(C)C)c3C)C(=O)NC2=S)c(C)c1 | -7
SMILES | ROC1-CUL1 inh
COc1ccc(/C=C2\C(=O)NN(c3cccc(Cl)c3)C2=O)cc1OC | -8
Cc1ccccc1OCC(=O)NC(C)C(=O)N/N=C\c1ccc2c(c1)n(C)c(=O)n2C (stereo not given) | 9
O=C1NC(=S)N=C1Cc1cc(Br)cc(Br)c1O | 7
Cc1c(CN2CCOC(CCCC(C)C)C2)c(=O)n(-c2ccccc2)n1C (stereo not given) | -2
Cc1ccc(N2NC(=O)/C(=C/c3ccccc3OCc3ccccc3)C2=O)cc1 | 7
COC(=O)c1c(NC(=O)CN(C)C)sc(C)c1-c1ccccc1 | -5
CCOc1cc(CNCc2cccs2)cc(Br)c1OC | -8
COc1cc(CNc2ccc(N3CCCC3)cc2)cc(Cl)c1OC | -8
